± gives the uncertainty stated by the source.

This test concerns U87. The experiment in a line: cell viability relative to vehicle control; higher = less growth inhibition (less active). The conditions noted are these: 10 µM; 72 h.
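Further: viable cell number estimated from Alamar Blue fluorescence read at 560/90, part of a single-dose primary screen of an FDA-approved drug library.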

On to `COc1cc(C(=O)NC2CCCNC2)cc(OC)c1OC` (centres undefined), for which the cell viability turned out to be 101 ± 4.2%. The figure for `NC1CCN(c2cccc(Cl)n2)CC1` is 97.7 ± 4%. As for `CC(=O)Nc1ccc(CC(=O)O)cc1`, the figure is 100 ± 1.1%.

As to `CN(C)CCC(c1ccc(Cl)cc1)c1ccccn1` (centres undefined) [Chlorpheniramine], the cell viability was found to be 109 ± 2.8%. In the case of `CN1CCC(=C2c3ccccc3CC(=O)c3sccc32)CC1`, the cell viability turned out to be 109 ± 3.3%. As for `CCCN[C@H]1CCc2nc(N)sc2C1` [Pramipexole], the figure is 92.5 ± 8.8%.

Consider `CCOC(=O)C1(CCCCCCOc2ccc(Cl)cc2)CO1` (centres undefined), for which the cell viability was determined as 106 ± 1.7%. In the case of `CC(=O)[C@H]1CC[C@H]2[C@@H]3CCC4=CC(=O)CC[C@]4(C)[C@H]3CC[C@]12C`, the cell viability was 107 ± 3%. With `CC1CNc2c(cccc2S(=O)(=O)N[C@@H](CCCNC(=N)N)C(=O)N2CC[C@@H](C)C[C@@H]2C(=O)O)C1` (some centres undefined), the cell viability was 105 ± 2.8%. As for `O=C(NCCO[N+](=O)[O-])c1cccnc1` [Nicorandil], the figure is 101 ± 2.2%. `Cc1ccnc2c1NC(=O)c1cccnc1N2C1CC1` [Viramune]: the cell viability was 107 ± 3.4%. For the molecule `CN(C)CCN(Cc1ccccc1)c1ccccn1`, the cell viability came to 96.4 ± 2.6%.

`CCN(CC)CC1CCCCN1CC(=O)N1c2ccccc2C(=O)Nc2cccnc21` (centres undefined): the cell viability was determined as 110 ± 1.9%.

Take `CN(C)CC[C@@H](c1ccc(Br)cc1)c1ccccn1`: the cell viability was 104.1 ± 0.82%.

`CO[C@H]1O[C@@H]2O[C@@]3(C)CC[C@H]4[C@H](C)CC[C@@H]([C@H]1C)[C@@]24OO3`: the cell viability stood at 107 ± 2.1%. As for `CN1CC(=O)N2[C@H](c3ccc4c(c3)OCO4)c3[nH]c4ccccc4c3C[C@@H]2C1=O`, the figure is 107 ± 1.3%; as for `Cc1cc2c(s1)Nc1ccccc1N=C2N1CCN(C)CC1`, 108 ± 1.7%; as for `Cc1cn([C@H]2C=C[C@@H](CO)O2)c(=O)[nH]c1=O`, 105 ± 3%.

Take `CN[C@H]1CC[C@@H](c2ccc(Cl)c(Cl)c2)c2ccccc21` [Sertraline]: the cell viability was found to be 34.2 ± 3.8%. The figure for `O=C(NCCN1CCOCC1)c1ccc(Cl)cc1` [4-Chloro-N-(2-morpholin-4-yl-ethyl)-benzamide] is 80.9 ± 3.8%; for `CC[C@H](C)C(=O)O[C@H]1C[C@H](O)C=C2C=C[C@H](C)[C@H](CC[C@@H](O)C[C@@H](O)CC(=O)O)[C@H]21` [PRAVASTATIN Sodium] it is 105.9 ± 0.46%; for `CN(C)CCOC(c1ccccc1)c1ccccc1` [Diphenhydramine] it is 103 ± 1.1%. Regarding `CCCCC1=NC2(CCCC2)C(=O)N1Cc1ccc(-c2ccccc2-c2nnn[nH]2)cc1`, the cell viability was found to be 98 ± 3.2%.

As to `COc1cc(C(=O)NS(=O)(=O)c2ccccc2C)ccc1Cc1cn(C)c2ccc(NC(=O)OC3CCCC3)cc12`, the cell viability worked out at 104 ± 1.1%. As for `CC(=O)N1CCN(c2ccc(OCC3COC(Cn4ccnc4)(c4ccc(Cl)cc4Cl)O3)cc2)CC1` (centres undefined) [Ketoconazole], the figure is 94.3 ± 13%. As for `COC(=O)Nc1nc2cc(C(=O)c3ccc(F)cc3)ccc2[nH]1`, the figure is 30 ± 7.6%. Consider `NC(=O)OCC(COC(N)=O)c1ccccc1` [Felbamate], for which the cell viability was 105.7 ± 1%. The figure for `CCc1ccc(CCOc2ccc(CC3SC(=O)NC3=O)cc2)nc1` (centres undefined) is 105 ± 3.6%; for `CN1CCC(=C2c3ccccc3CCc3sccc32)CC1` [Pizotyline] it is 94.7 ± 13%; for `CC[C@]1(O)C[C@@H]2CN(CCc3c([nH]c4ccccc34)[C@@](C(=O)OC)(c3cc4c(cc3OC)N(C)[C@H]3[C@@](O)(C(N)=O)[C@H](O)[C@]5(CC)C=CCN6CC[C@]43[C@@H]65)C2)C1` it is 24.7 ± 8.7%.

Regarding `CN1CCN2c3ncccc3Cc3ccccc3C2C1` (centres undefined), the cell viability came out at 108 ± 2.1%.

For the molecule `Clc1cccc(Cl)c1NC1=NCCN1`, the cell viability is 108 ± 2.8%. The figure for `CCCCN1CCCC1CNC(=O)c1cc(C#N)c2ccccc2c1OC` (centres undefined) [Nafadotride] is 102 ± 1.5%; for `CC(=O)O[C@H]1C[C@@H]2CC[C@@H]3[C@H](CC[C@@]4(C)[C@H]3C[C@H]([N+]3(C)CCCCC3)[C@@H]4OC(C)=O)[C@@]2(C)C[C@@H]1N1CCCCC1` it is 103.2 ± 0.3%.

For the molecule `COCC1=C(C(=O)OC(C)OC(=O)OC(C)C)N2C(=O)[C@@H](NC(=O)/C(=N\OC)c3csc(N)n3)[C@H]2SC1` (some centres undefined), the cell viability is 106 ± 1.6%. As for `CCCCC[C@H](O)/C=C/[C@H]1[C@H](O)CC(=O)[C@@H]1CCCCCCC(=O)O` [Prostaglandin E1], the figure is 105.7 ± 0.69%; as for `COc1cc(N)c(Cl)cc1C(=O)NC1CCN(CCCOc2ccc(F)cc2)CC1OC` (centres undefined) [Cisapride], 103.5 ± 0.4%; as for `Cn1nnc2c(C(N)=O)ncn2c1=O`, 106 ± 1.3%. The figure for `COC(=O)C1=C(C)NC(C)=C(C(=O)OC2CCCN(Cc3ccccc3)C2)C1c1cccc([N+](=O)[O-])c1` (centres undefined) is 104 ± 1.2%.

Values taken from the supplement of paper PMC3898565.
